Compound activity as filed in PubChem.
Most compounds without a hit are left out; they make up all but 2.3% or so of the library.
pPAFAH inh: inhibitors of human plasma PAF acetylhydrolase (pPAFAH) | AID 463082 | recombinant pPAFAH, FP-rhodamine probe fluorescence polarization | Q13093 | inhibition, % at 3.39 µM | actives 1.5% (n = 330,000);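 active = inhibition above the mean inhibition across the screen plus 3 SD, cut at about 25% in these data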;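 note: inhibitors block binding of the rhodamine activity-based probe so polarization drops; 0% = enzyme with DMSO and 100% = wells lacking pPAFAH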
Target sequence (Q13093 whole entry, looked up): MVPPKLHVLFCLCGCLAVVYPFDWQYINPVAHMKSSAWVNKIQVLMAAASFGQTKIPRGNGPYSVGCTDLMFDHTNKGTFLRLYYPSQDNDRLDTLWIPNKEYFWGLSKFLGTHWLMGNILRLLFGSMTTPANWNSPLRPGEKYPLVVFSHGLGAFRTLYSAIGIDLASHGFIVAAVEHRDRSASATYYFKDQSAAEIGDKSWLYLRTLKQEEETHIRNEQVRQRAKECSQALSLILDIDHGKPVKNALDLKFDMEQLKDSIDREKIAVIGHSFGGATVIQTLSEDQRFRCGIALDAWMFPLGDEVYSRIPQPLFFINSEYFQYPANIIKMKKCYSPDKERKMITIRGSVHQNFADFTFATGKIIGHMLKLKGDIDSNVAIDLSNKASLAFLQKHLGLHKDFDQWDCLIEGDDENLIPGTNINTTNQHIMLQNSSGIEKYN
GSTO1 counter: counter-screen for RBBP9 inhibitors: inhibitors of human GSTO1 | recombinant GSTO1, activity-based probe fluorescence polarization | inhibition, % at 5.96 µM | actives 1.1% (n = 300,000);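 active = inhibition above the campaign mean inhibition plus 3 SD, cut at about 35% in these data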;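 note: 0% = GSTO1-1 with DMSO and 100% = wells lacking GSTO1-1 enzyme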
PAD4 inh: inhibitors of human PAD4; Q9UM07; recombinant PAD4, RCA probe fluorescence polarization; inhibition, % at 6.36 µM; actives 0.41% (n = 330,000);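 active = percent inhibition above a cutoff equal to the mean of all tested compounds plus 3 SD, cut at about 15% in these data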;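 note: 0% = PAD4 with RCA probe and DMSO and 100% = probe without PAD4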
PME-1 inh: blocks human protein phosphatase methylesterase 1. Q9Y570. AID 2130. inhibition, % at 5.9 µM. recombinant PME-1, FP-Rh probe fluorescence polarization. actives 0.53% (n = 320,000);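 active = inhibition above the campaign mean of all compounds plus 3 SD, cut at about 26% in these data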;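 note: competitive labeling of PME-1 active site by serine hydrolase directed probe; 0% = PME-1 with DMSO and 100% = wells lacking PME-1 enzyme; inhibitors block probe labeling so polarization falls and inhibition rises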
Fam108B counter: Fam108B inhibition, counter-screen for RBBP9 inhibitors. recombinant Fam108B, FP-Rh probe fluorescence polarization. inhibition, % at 9.51 µM. actives 0.33% (n = 300,000). AID 1947;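 active = inhibition above the screen mean inhibition plus 3 SD, computed separately per campaign, cut at about 18% in these data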;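 note: inhibitors lower polarization as less probe binds the enzyme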
GSTO1 inh conf: confirmation of human GSTO1 inhibitors; AID 2176; shares compounds with GSTO1 counter; recombinant GSTO1, probe fluorescence polarization; inhibition, % at 5.96 µM; actives 54% (n = 2,400);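 active = inhibition above the primary screen's cutoff, its mean inhibition plus 3 SD, cut at about 35% in these data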;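 note: loss of polarization as inhibitors block binding of rhodamine sulfonate ester activity probe; 0% = GSTO1 with DMSO and 100% = wells lacking GSTO1 enzyme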
* = called active by the depositor.

CSc1ccc(Cl)c(C(=O)Nc2cc(S(=O)(=O)N3CCOCC3)ccc2N2CCOCC2)c1 was read as pPAFAH inh 4 and PAD4 inh -1.
COc1ccc(NC(=O)C(OC(=O)c2ccc([N+](=O)[O-])o2)c2ccccc2)cc1Cl (stereo unspecified) was read as pPAFAH inh 8, GSTO1 counter 50*, PAD4 inh -12, PME-1 inh -3, Fam108B counter 8 and GSTO1 inh conf 10.
Nc1cccc2c1C(=O)N(C(=O)c1ccco1)C2=O was read as pPAFAH inh 1, GSTO1 counter 5, PAD4 inh 2, PME-1 inh 2 and Fam108B counter 4.
Screening COC(=O)CCC(=O)OC1(C)C(=O)C2=CN(C3CCCC3)C(c3ccc(OC)cc3)=CC2=C(Br)C1=O (stereo unspecified) returned pPAFAH inh 14, GSTO1 counter 50*, PAD4 inh -23, PME-1 inh 0, Fam108B counter 8 and GSTO1 inh conf 30.
`Oc1[nH]c2c(Cl)cc(Cl)cc2c1N=NC(=S)NCC1CCCO1` (stereo unspecified) gave pPAFAH inh 16, GSTO1 counter 51*, PAD4 inh -3, PME-1 inh 5, Fam108B counter -1 and GSTO1 inh conf 7.
`CC(C)(C)c1ccc(O)c(N)c1` gave pPAFAH inh 5, GSTO1 counter 38*, PAD4 inh -15, PME-1 inh 3, Fam108B counter 2 and GSTO1 inh conf 1.
`N=C1C(c2nc3ccccc3s2)=C(O)CN1c1ccccc1` gave pPAFAH inh 19, GSTO1 counter 7, PAD4 inh -3, PME-1 inh 0 and Fam108B counter -1.
Screening COc1ccc(N=Nc2ccc3ccccc3c2)c(O)c1 returned pPAFAH inh 0, GSTO1 counter 1, PAD4 inh 1, PME-1 inh 1 and Fam108B counter -1.
Screening CC(=O)N1CC(C(=O)Nc2ccc3c(c2)OCO3)Oc2ccccc21 (stereo unspecified) returned pPAFAH inh 6 and PAD4 inh -13.
For COc1ccc(OC)c2c1C(=O)C(Cl)=C(Cl)C2=O the results were pPAFAH inh 10, GSTO1 counter 58*, PAD4 inh -7, PME-1 inh 3, Fam108B counter -1 and GSTO1 inh conf 8.
CC1=NN(c2ccccc2)C(=O)/C1=C\c1cc(C)n(-c2ccccc2)c1C was read as pPAFAH inh 0, GSTO1 counter 13, PAD4 inh -3, PME-1 inh -12 and Fam108B counter 2.
CCOC(=O)c1c(NC(=O)CCl)sc(CN(C)C)c1-c1ccccc1 was read as pPAFAH inh 3, GSTO1 counter 77*, PAD4 inh 6, PME-1 inh -1, Fam108B counter -1 and GSTO1 inh conf 91*.
COc1ccc(-c2nc(-c3cccs3)c(-c3cccs3)[nH]2)cc1OC was read as pPAFAH inh 11, GSTO1 counter 3, PAD4 inh 1, PME-1 inh 13 and Fam108B counter 10.
Screening Cc1onc(-c2ccccc2Cl)c1C(=O)NNC(=O)c1cccc(F)c1 returned pPAFAH inh 6, GSTO1 counter -3, PAD4 inh 1, PME-1 inh -10 and Fam108B counter -5.
For CN(C)CCCNC(=S)N1CCn2c(nc3ccccc32)C1 the results were pPAFAH inh -4, GSTO1 counter 4, PAD4 inh -5, PME-1 inh -2 and Fam108B counter 1.
For O=C1Nc2ccccc2N2CCCC12 (stereo unspecified) the results were pPAFAH inh 0, GSTO1 counter 69*, PAD4 inh -12, PME-1 inh 2, Fam108B counter 3 and GSTO1 inh conf 77*.
For N#CC(C#N)=c1ccc2c(c1)NC1(CCCCC1)N=2 the results were pPAFAH inh 9, GSTO1 counter 68*, PAD4 inh 4, PME-1 inh -6, Fam108B counter 1 and GSTO1 inh conf 50*.
`Cc1sc2ncnc(SCC(=O)N3c4ccccc4Sc4ccc(Cl)cc43)c2c1C` gave pPAFAH inh 5, GSTO1 counter 3, PAD4 inh 2, PME-1 inh 3 and Fam108B counter 0.
For CC(C)(C)n1nnnc1C(c1cccs1)N(Cc1ccccc1)Cc1ccco1 (stereo unspecified) the results were pPAFAH inh 7, GSTO1 counter -3, PAD4 inh 0, PME-1 inh -1 and Fam108B counter -4.
For C=CCN1C=C2C(=O)C(C)(OC(=O)CCC(=O)OC)C(=O)C(Br)=C2C=C1c1ccc(OC)cc1 (stereo unspecified) the results were pPAFAH inh 17, GSTO1 counter 61*, PAD4 inh -6, PME-1 inh 6, Fam108B counter 5 and GSTO1 inh conf 69*.
For CCOC(=O)c1sc(N(Cc2ccccc2)C(=O)CCl)nc1C the results were pPAFAH inh -3, GSTO1 counter 84*, PAD4 inh 5, PME-1 inh -6, Fam108B counter 7 and GSTO1 inh conf 92*.
`CC1CCCCN1S(=O)(=O)c1ccc(C(=O)Nc2ccccc2-c2nc3ccccc3s2)cc1` (stereo unspecified) gave pPAFAH inh 1, GSTO1 counter 1, PAD4 inh 3, PME-1 inh 4 and Fam108B counter -1.
`CCCOc1cc(N)ccc1C(=O)OCCN(CC)CC` gave pPAFAH inh 1, GSTO1 counter 6, PAD4 inh -2, PME-1 inh 0 and Fam108B counter -2.
For COCCN1C=C2C(=O)C(C)(OC(=O)CCC(=O)OC)C(=O)C(Br)=C2C=C1c1ccc(OC)cc1 (stereo unspecified) the results were pPAFAH inh 9, GSTO1 counter 55*, PAD4 inh -6, PME-1 inh 4, Fam108B counter 3 and GSTO1 inh conf 61*.
O=C(CNC(=O)c1cccs1)N=Nc1c(O)[nH]c2ccc([N+](=O)[O-])cc12 was read as pPAFAH inh 10, GSTO1 counter 39*, PAD4 inh -7, PME-1 inh 0, Fam108B counter 4 and GSTO1 inh conf 25.
`CC(=O)NC1=C(N(C)C2CCS(=O)(=O)C2)C(=O)c2ccccc2C1=O` (stereo unspecified) gave pPAFAH inh 7, GSTO1 counter 38*, PAD4 inh -10, PME-1 inh 3, Fam108B counter 2 and GSTO1 inh conf 4.
CC(=O)Oc1ccc(N(C(C)=O)S(=O)(=O)c2cccs2)c2ccccc12 was read as pPAFAH inh 1, GSTO1 counter 52*, PAD4 inh -5, PME-1 inh 12, Fam108B counter -2 and GSTO1 inh conf 14.
Cc1ccc(S(=O)(=O)N[C@@H](Cc2ccccc2)C(=O)CCl)cc1 was read as pPAFAH inh 1, GSTO1 counter 45*, PAD4 inh 8, PME-1 inh 4, Fam108B counter -6 and GSTO1 inh conf 55*.
For CCOc1ccc(S(=O)(=O)N(CC(=O)NCc2cccnc2)c2ccc(F)cc2)cc1 the results were pPAFAH inh 0, GSTO1 counter -2, PAD4 inh 3, PME-1 inh 0 and Fam108B counter -2.
